This passage reports outcome and AC50 results from PubChem BioAssay (EPA / NIEHS).

Calls of active or inactive are those of the source. Rule for the calls: active = hit-call score of the fitted dose curve at least 0.9, where 1 is the maximum; inactive = score below 0.9.

Read-out in the first experiment: Thrombomodulin, THBD (gene 7056)
Nature of the experiment: BSK_3C_Thrombomodulin: BioMAP Diversity Plus: 3C Assay for Thrombomodulin Biomarker Activity (AID 2283029). As to conditions: primary human endothelial cells (HUVEC); actives raise or lower the signal. A digest of the protocol: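 ELISA measurement of thrombomodulin on HUVEC surface 24 h after chemical dosing; activity fitted in both directions relative to DMSO vehicle.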
Consider `Cc1cc(C)cc(C)c1`, for which the outcome was inactive.

For `Cc1ccccc1OP(=O)(Oc1ccccc1)Oc1ccccc1`, the outcome was inactive.

For `Cc1ccc(OP(=O)(Oc2ccc(C)cc2C)Oc2ccc(C)cc2C)c(C)c1`, the outcome was inactive.

With `O=c1oc2ccccc2c(O)c1C(CC(O)c1ccc(-c2ccc(Br)cc2)cc1)c1ccccc1` (stereo unspecified), the result was inactive.

`O=S(=O)(c1ccc(Cl)cc1)c1cc(Cl)c(Cl)cc1Cl`: the result was inactive.

Regarding `OC(Cc1ccccc1Cl)(Cn1[nH]cnc1=S)C1(Cl)CC1` (stereo unspecified), the outcome was inactive.

With `Cc1ccc2nc3sc(=O)sc3nc2c1`, the result was inactive.

For the molecule `C=CC(Cl)CCl` (stereo unspecified), the result was inactive.

Read-out in another experiment: Urokinase-type plasminogen activator receptor (uPAR), PLAUR (gene 5329)
Nature of the experiment: BSK_4H_uPAR: BioMAP Diversity Plus: 4H Assay for Urokinase-type plasminogen activator receptor (uPAR) Biomarker Activity (AID 2283030). As to conditions: primary human endothelial cells (HUVEC); actives raise or lower the signal. A digest of the protocol:
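Human umbilical vein endothelial cells in the 4H system, 24 h after chemical dosing. Cell-surface uPAR measured by ELISA, fitted in both directions versus DMSO; cytotoxicity checked by SRB total protein in parallel cultures.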
As to `Cc1cc(C)cc(C)c1`, the outcome was inactive.

The AC50 is the midpoint of the concentration-response curve, whichever way the signal moves. Turning to `Cc1ccccc1OP(=O)(Oc1ccccc1)Oc1ccccc1`, the half-maximal activity concentration (AC50) is 32.2 µM (active).

On to `Cc1ccc(OP(=O)(Oc2ccc(C)cc2C)Oc2ccc(C)cc2C)c(C)c1`, for which the result was inactive.

Turning to `O=c1oc2ccccc2c(O)c1C(CC(O)c1ccc(-c2ccc(Br)cc2)cc1)c1ccccc1` (stereo unspecified), the AC50 is 6.9 µM (active).

Consider `O=S(=O)(c1ccc(Cl)cc1)c1cc(Cl)c(Cl)cc1Cl`, for which the outcome was inactive.

As to `OC(Cc1ccccc1Cl)(Cn1[nH]cnc1=S)C1(Cl)CC1` (stereo unspecified), the concentration at half-maximal activity (AC50) is 20 µM (active).

As to `Cc1ccc2nc3sc(=O)sc3nc2c1`, the AC50 is 6.39 µM (active).

With `C=CC(Cl)CCl` (stereo unspecified), the result was inactive.
